According to PubChem BioAssay (EPA / NIEHS):
Results filed as inconclusive are left out. More than one record can exist for a structure, and the calls need not agree. Activity calls are given as the source filed them. The calls were made as follows, unless noted: active = hit-call score of the fitted dose curve at least 0.9, where 1 is the maximum; inconclusive = response in the unintended direction; inactive = score below 0.9.

Tests used:
[1] = molecular target: Bile acid receptor (Homo sapiens) (UniProt Q96RI1); test: ATG_FXR_TRANS: Attagene TRANS-FACTORIAL HepG2 Assay for Farnesoid X Receptor (FXR) (AID 2282979); details: HepG2 Attagene TRANS FXR-GAL4 reporter transcription;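 also: hits raise reporter mRNA above DMSO so AC50 marks FXR activation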
Method in brief: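 After 24 h chemical treatment of transfected HepG2 cells, GAL4-UAS reporter transcripts driven by an exogenous FXR-GAL4 fusion were measured by RT-PCR and capillary electrophoresis. Increases over DMSO were fitted.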

[2] = molecular target: Oxysterols receptor LXR-alpha (Homo sapiens) (UniProt Q13133); test: ATG_LXRa_TRANS: Attagene TRANS-FACTORIAL HepG2 Assay for human Liver X Receptor alpha (LXRa) (AID 2282980); details: HepG2 Attagene TRANS reporter, LXRa transactivation
Method in brief: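 In this multiplexed TRANS system, compounds act on HepG2 cells carrying GAL4-UAS reporter units and a receptor-GAL4 fusion for 24 h. Induced reporter RNA is amplified, fluorescently labelled and sized by capillary electrophoresis, with DMSO as baseline.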

[3] = molecular target: Oxysterols receptor LXR-beta (Homo sapiens) (UniProt P55055); test: ATG_LXRb_TRANS: Attagene TRANS-FACTORIAL HepG2 Assay for human Liver X Receptor beta (LXRb) (AID 2282981); details: HepG2 Attagene TRANS GAL4-LXRb reporter, mRNA
Method in brief: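 Liver-derived HepG2 cells transfected with Gal4-responsive reporters were dosed for 24 h. Activation was scored as rise in reporter mRNA, by RT-PCR and capillary electrophoresis, above DMSO baseline.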

[4] = ATG_M_06_TRANS: Attagene TRANS-FACTORIAL HepG2 Assay for M06 Transcription Factor (Internal Marker) (AID 2282983); details: HepG2 Attagene TRANS M06 internal marker reporter;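 also: reporter transcript level by RT-PCR then capillary electrophoresis fluorescence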
Method in brief: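 Multi-reporter-transfected HepG2, 24 h treatment; reporter transcripts quantified via RT-PCR, primer-extension labelling and CE. DMSO-normalized gain-of-signal fit.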

[5] = molecular target: Transcriptional activator Myb (Homo sapiens) (UniProt P10242); test: ATG_Myb_CIS: Attagene CIS-FACTORIAL HepG2 Assay for human Myeloblastosis (Myb) Proto-Oncogene Transcription Factor (AID 2282986; active = hit-call score of the fitted dose curve at least 0.9, where 1 is the maximum; inactive = score below 0.9); details: HepG2 Attagene CIS-FACTORIAL Myb reporter transcription; actives raise or lower the signal
Method in brief: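 Transiently transfected HepG2 cells carrying a multiplexed cis-promoter reporter set report endogenous Myb activity after 24 h compound exposure. Reporter mRNA is read by RT-PCR with capillary electrophoresis of fluorescent products, fitted bidirectionally against DMSO.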

[6] = molecular target: Nuclear respiratory factor 1 (Homo sapiens) (UniProt Q16656); test: ATG_NRF1_CIS: Attagene CIS-FACTORIAL HepG2 Assay for human Nuclear Respiratory Factor 1 (NRF1) Orphan Gene (AID 2282987; active = hit-call score of the fitted dose curve at least 0.9, where 1 is the maximum; inactive = score below 0.9); details: HepG2 NRF1 cis-element reporter, Attagene multiplex; actives raise or lower the signal
Method in brief: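 HepG2 cells transiently transfected with multiple cis-regulated reporter units, exposed 24 h. Reporter mRNAs measured by RT-PCR, fluorescent labelling, HpaI digestion and capillary electrophoresis; bidirectional fitting against DMSO.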

[7] = ATG_NFI_CIS: Attagene CIS-FACTORIAL HepG2 Assay for human Nuclear Factor I (NFI) (AID 2282989; active = hit-call score of the fitted dose curve at least 0.9, where 1 is the maximum; inactive = score below 0.9); details: HepG2 cis-regulatory reporter, NFI response element transcription; actives raise or lower the signal
Method in brief: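 After transient transfection of HepG2 with cis-promoter reporter constructs and 24 h dosing, RNA is reverse-transcribed, amplified, 6-FAM end-labelled and HpaI-digested before capillary analysis. Bidirectional curve fitting against DMSO.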

[8] = ATG_M_32_TRANS: Attagene TRANS-FACTORIAL HepG2 Assay for M32 Transcription Factor (Internal Marker) (AID 2282984); details: HepG2 Attagene TRANS M32 internal marker reporter;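 also: transcript level of a background control reporter unit measured by RT-PCR and capillary electrophoresis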
Method in brief: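 Fluorescence-detected mRNA induction, HepG2 liver cells, 24 h after dosing. Multiple GAL4-UAS reporter units introduced by transient transfection; background-control endpoint analysed for gain of signal against DMSO.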

[9] = molecular target: Nuclear receptor subfamily 4 group A member 2 (Homo sapiens) (UniProt P43354); test: ATG_NURR1_TRANS: Attagene TRANS-FACTORIAL HepG2 Assay for human Nuclear Receptor Related Protein 1 (NURR1) (AID 2282985); details: HepG2 Attagene TRANS reporter, mRNA readout
Method in brief: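 Chimeric NR-Gal4 proteins were expressed in human HepG2 cells bearing GAL4-UAS reporter units, and induced reporter mRNA was quantified 24 h post-dosing by RT-PCR and capillary electrophoresis.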

[10] = molecular target: Hepatocyte nuclear factor 4-alpha (Homo sapiens) (UniProt P41235); test: ATG_HNF4a_TRANS: Attagene TRANS-FACTORIAL HepG2 Assay for human Hepatocyte Nuclear Factor 4 alpha (HNF4a) (AID 2282982); details: HepG2 HNF4a transactivation reporter, mRNA readout
Method in brief: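 Using HepG2 liver cells transfected with GAL4-UAS reporter units, chemical-induced mRNA increases were assessed after 24 hours. Fluorescent RT-PCR fragments were separated by capillary electrophoresis and compared with DMSO negative controls.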

Measured: AC50

Chain of Oxysterols receptor LXR-alpha (Homo sapiens) (Q13133 whole entry, looked up, the tested form may be a part): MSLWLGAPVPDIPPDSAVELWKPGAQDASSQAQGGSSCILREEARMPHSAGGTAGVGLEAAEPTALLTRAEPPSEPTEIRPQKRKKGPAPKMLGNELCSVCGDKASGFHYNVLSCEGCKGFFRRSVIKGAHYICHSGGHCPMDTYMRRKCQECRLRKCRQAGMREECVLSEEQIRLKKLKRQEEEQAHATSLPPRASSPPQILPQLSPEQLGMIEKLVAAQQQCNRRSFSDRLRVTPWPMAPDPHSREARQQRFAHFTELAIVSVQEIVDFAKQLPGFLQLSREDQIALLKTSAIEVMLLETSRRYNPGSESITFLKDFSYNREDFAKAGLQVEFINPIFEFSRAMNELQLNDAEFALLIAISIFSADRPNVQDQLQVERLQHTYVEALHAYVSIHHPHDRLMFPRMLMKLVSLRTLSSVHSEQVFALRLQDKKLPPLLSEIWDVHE
Chain of Bile acid receptor (Homo sapiens) (Q96RI1 whole entry, looked up, the tested form may be a part): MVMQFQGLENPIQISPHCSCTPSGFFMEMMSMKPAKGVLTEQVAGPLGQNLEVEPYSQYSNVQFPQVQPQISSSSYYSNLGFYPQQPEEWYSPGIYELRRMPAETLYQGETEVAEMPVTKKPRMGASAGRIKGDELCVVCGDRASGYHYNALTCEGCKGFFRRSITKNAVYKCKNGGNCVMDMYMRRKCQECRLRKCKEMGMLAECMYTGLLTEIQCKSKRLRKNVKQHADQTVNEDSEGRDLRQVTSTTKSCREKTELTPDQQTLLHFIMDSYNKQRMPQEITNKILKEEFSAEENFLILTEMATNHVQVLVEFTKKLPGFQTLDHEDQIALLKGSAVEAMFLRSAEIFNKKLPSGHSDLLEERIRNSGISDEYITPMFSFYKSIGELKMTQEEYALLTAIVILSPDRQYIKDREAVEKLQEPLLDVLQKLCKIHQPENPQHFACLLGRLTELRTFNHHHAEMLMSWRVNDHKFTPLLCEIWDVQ
Chain of Nuclear respiratory factor 1 (Homo sapiens) (Q16656 whole entry, looked up): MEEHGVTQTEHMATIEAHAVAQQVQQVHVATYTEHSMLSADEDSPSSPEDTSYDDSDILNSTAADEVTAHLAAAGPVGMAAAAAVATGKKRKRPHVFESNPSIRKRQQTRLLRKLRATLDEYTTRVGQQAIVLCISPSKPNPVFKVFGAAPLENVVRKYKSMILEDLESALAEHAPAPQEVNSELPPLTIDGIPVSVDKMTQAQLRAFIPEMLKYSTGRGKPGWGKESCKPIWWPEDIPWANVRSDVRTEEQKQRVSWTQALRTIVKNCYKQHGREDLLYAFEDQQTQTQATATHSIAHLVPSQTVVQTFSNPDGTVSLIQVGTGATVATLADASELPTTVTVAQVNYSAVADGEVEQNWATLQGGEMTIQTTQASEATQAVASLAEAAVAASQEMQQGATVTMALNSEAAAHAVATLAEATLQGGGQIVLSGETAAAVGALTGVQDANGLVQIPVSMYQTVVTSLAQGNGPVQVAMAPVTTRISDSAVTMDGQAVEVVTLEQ
Chain of Hepatocyte nuclear factor 4-alpha (Homo sapiens) (P41235 whole entry, looked up, the tested form may be a part): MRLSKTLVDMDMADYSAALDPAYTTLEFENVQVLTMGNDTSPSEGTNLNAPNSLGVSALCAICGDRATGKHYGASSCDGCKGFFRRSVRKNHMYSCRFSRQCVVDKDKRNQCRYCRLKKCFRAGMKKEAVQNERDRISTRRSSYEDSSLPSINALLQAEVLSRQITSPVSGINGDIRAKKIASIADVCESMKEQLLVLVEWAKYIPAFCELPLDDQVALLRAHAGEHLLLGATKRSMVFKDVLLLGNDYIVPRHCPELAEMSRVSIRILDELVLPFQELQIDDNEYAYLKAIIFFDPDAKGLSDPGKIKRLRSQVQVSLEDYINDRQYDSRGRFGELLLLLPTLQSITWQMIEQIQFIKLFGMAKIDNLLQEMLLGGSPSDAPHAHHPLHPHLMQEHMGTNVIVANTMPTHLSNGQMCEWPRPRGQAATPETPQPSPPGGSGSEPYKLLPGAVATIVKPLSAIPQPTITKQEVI
Chain of Transcriptional activator Myb (Homo sapiens) (P10242 whole entry, looked up): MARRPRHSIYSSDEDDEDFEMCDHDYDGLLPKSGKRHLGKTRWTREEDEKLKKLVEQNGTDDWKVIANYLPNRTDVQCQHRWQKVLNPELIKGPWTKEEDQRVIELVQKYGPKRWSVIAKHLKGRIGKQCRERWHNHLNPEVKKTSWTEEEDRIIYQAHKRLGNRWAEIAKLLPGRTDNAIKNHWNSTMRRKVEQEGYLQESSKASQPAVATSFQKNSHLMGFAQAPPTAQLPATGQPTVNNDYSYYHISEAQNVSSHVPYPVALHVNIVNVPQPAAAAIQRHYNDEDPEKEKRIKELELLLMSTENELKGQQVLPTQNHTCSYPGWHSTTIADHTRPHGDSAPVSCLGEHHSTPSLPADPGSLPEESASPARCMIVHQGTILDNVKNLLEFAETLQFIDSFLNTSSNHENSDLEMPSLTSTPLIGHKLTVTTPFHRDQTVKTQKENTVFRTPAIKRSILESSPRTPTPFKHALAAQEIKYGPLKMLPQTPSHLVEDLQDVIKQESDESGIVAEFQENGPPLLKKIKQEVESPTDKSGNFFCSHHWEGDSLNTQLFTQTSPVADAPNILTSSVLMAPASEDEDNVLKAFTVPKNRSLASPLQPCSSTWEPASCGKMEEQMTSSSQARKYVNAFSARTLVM
Chain of Oxysterols receptor LXR-beta (Homo sapiens) (P55055 whole entry, looked up, the tested form may be a part): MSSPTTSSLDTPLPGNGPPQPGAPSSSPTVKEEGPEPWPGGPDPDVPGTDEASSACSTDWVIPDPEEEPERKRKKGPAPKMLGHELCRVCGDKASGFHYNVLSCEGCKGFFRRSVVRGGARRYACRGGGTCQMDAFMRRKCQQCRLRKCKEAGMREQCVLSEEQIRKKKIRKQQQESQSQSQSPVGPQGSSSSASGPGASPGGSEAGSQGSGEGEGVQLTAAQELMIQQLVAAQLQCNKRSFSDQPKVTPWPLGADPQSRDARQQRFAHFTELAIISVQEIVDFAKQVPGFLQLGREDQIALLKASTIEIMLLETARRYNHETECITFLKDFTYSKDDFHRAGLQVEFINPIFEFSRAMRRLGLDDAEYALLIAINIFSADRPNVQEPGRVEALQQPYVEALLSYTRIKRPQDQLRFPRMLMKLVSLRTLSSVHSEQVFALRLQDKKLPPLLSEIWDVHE
Chain of Nuclear receptor subfamily 4 group A member 2 (Homo sapiens) (P43354 whole entry, looked up, the tested form may be a part): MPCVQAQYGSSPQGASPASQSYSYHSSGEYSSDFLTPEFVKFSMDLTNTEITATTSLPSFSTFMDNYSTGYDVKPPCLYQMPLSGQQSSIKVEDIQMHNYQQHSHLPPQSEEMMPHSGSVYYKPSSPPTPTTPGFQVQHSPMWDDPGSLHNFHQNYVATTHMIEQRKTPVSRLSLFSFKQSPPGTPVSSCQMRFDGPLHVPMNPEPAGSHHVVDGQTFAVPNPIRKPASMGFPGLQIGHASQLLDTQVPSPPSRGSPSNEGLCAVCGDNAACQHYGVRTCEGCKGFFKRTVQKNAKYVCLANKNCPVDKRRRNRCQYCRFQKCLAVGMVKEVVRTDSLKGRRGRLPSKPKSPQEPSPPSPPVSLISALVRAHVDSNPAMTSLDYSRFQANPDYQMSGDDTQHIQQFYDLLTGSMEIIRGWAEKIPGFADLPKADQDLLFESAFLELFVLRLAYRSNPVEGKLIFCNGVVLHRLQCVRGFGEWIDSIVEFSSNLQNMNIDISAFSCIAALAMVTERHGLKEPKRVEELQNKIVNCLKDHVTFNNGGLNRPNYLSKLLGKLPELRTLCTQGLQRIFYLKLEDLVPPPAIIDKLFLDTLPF

O=C(N[C@@H](c1ccccc1)[C@@H]1CCCCN1)c1cccc(C(F)(F)F)c1Cl
inactive: [1] | [2] | [3] | [4] | [5] | [7]
active: [6] 56.9 µM

CCCCCCC(CCCCCCCCCCC(=O)OCC(COC(C)=O)OC(C)=O)OC(C)=O (centres undefined)
inactive: [1] | [4] | [5] | [6] | [7]

O=C(Oc1ccccc1)c1cccc(C(=O)Oc2ccccc2)c1
inactive: [1] | [4] | [8] | [9] | [5] | [6] | [7]

CC(COCC(C)OC(=O)c1ccccc1)OC(=O)c1ccccc1 (centres undefined)
inactive: [1] | [10] | [4] | [5] | [6] | [7]

CC(=O)S[C@H](C(=O)N[C@H]1Cc2ccccc2[C@H]2CCC[C@@H](C(=O)O)N2C1=O)C(C)C
inactive: [1] | [2] | [3] | [9] | [5] | [6] | [7]

CCCCC(CC)COP(=O)(OCC(CC)CCCC)OCC(CC)CCCC (centres undefined)
inactive: [1] | [4] | [5] | [6] | [7]

c1ccc2occc2c1
inactive: [1] | [2] | [3] | [4] | [9] | [5] | [6] | [7]

CC(C)OC(=O)C(C)(C)Oc1ccc(C(=O)c2ccc(Cl)cc2)cc1
inactive: [10] | [4] | [5] | [6] | [7]
active: [1] 26.8 µM | [9] 26.9 µM

CC(C)COC(=O)CCCCC(=O)OCC(C)C
inactive: [1] | [3] | [10] | [8] | [5] | [6] | [7]

CN(C)CCCN(C)CCCN(C)C
inactive: [1] | [5] | [6] | [7]
active: [2] 23.8 µM

CSc1ccc(Oc2ccc(S(N)(=O)=O)cc2CN(C)C)cc1C
inactive: [1] | [2] | [3] | [8] | [9] | [5] | [6] | [7]

CN(C)CCCN1c2ccccc2Sc2ccc(Cl)cc21
inactive: [1] | [3] | [4] | [8] | [9] | [5] | [6] | [7]

CCCCC(CC)COC(=O)CCCCCCCC(=O)OCC(CC)CCCC (centres undefined)
inactive: [1] | [3] | [4] | [9] | [5] | [6] | [7]

CCN(CC)CCOc1ccc(C(=C(Cl)c2ccccc2)c2ccccc2)cc1
inactive: [1] | [2] | [3] | [10] | [4] | [8] | [5] | [6] | [7]
active: [1] 14.8 µM | [5] 14.5 µM | [6] 14.7 µM | [7] 14.8 µM

CCCCCCC(C=O)=Cc1ccccc1
active: [7] 60 µM
inactive: [1] | [2] | [3] | [10] | [4] | [8] | [9] | [5] | [6] | [7]

CCCCC(CC)CO (centres undefined)
inactive: [1] | [3] | [10] | [4] | [9] | [5] | [6] | [7]

CN(C)C(=O)NC1(c2ccccc2)CCN(CCC[C@]2(c3ccc(Cl)c(Cl)c3)CCCN(C(=O)c3ccccc3)C2)CC1
inactive: [1] | [3] | [10] | [8] | [5]
active: [6] 4.5 µM | [7] 3.32 µM

CC(=O)OC1CC(C)OC(C)O1 (centres undefined)
inactive: [1] | [3] | [8] | [9] | [5] | [6] | [7]

Cc1cc(Cc2ccc(N)c(C)c2)ccc1N
inactive: [1] | [4] | [9] | [5] | [6] | [7]

CCCCc1nc2cccnc2n1Cc1ccc(-c2ccccc2-c2nnn[nH]2)cc1
inactive: [1] | [2] | [3] | [8] | [5] | [6] | [7]

O=C(O)c1cccnc1
inactive: [1] | [4] | [8] | [9] | [5] | [6] | [7]

NC(=Nc1ccccc1)Nc1ccccc1
inactive: [1] | [3] | [10] | [4] | [8] | [5] | [6] | [7]

Nc1nc(Cl)nc2c1ncn2[C@H]1C[C@H](O)[C@@H](CO)O1
inactive: [1] | [3] | [4] | [5] | [6] | [7]

C=CCc1ccc(OC)c(OC)c1
inactive: [1] | [2] | [10] | [4] | [5] | [6] | [7]

Cn1cnc2c1c(=O)[nH]c(=O)n2C
inactive: [1] | [2] | [4] | [9] | [5] | [6] | [7]

O=C(O)CN(CC(=O)O)CC(=O)O
inactive: [1] | [2] | [10] | [4] | [8] | [9] | [6] | [7]
active: [5] 0.386 µM

CCc1nc(N)nc(N)c1-c1ccc(Cl)cc1
inactive: [1] | [4] | [5] | [7]
active: [6] 48.8 µM

Cc1ccc(C(C)(C)C)c(O)c1
active: [7] 141 µM
inactive: [1] | [4] | [5] | [6]

COC(=O)CCCC(=O)OC
inactive: [1] | [10] | [4] | [9] | [5] | [6] | [7]

Nc1nc(=S)c2[nH]cnc2[nH]1
inactive: [2] | [3] | [10] | [4] | [9] | [5] | [6] | [7]

CC(C)(O)c1ccc(CNC(=O)c2cccnc2Oc2ccc(F)cc2)cc1
inactive: [2] | [3] | [8] | [5] | [6] | [7]

NC=O
inactive: [2] | [3] | [10] | [4] | [9] | [5] | [6] | [7]

CC(N)=O
inactive: [2] | [3] | [4] | [8] | [9] | [5] | [6] | [7]

CCCCCCCC(=O)OC
inactive: [3] | [4] | [8] | [9] | [5] | [6] | [7]

S=c1[nH]c2ccccc2s1
inactive: [2] | [10] | [4] | [5] | [6] | [7]

CC(=O)OCC(COC(C)=O)OC(C)=O
inactive: [3] | [10] | [4] | [5] | [6] | [7]

COC(=O)CCC(=O)OC
inactive: [1] | [5] | [6] | [7]

O=C(NS(=O)(=O)/C=C/c1cccs1)c1ccc(F)cc1Br
inactive: [2] | [8] | [5] | [6] | [7]
